For 33 compounds, activity, negative = inhibition results are on record in PubChem BioAssay (NCATS).

Values joined by “and” are separate entries in the source; they are usually repeats but may differ in a detail not shown here. Identical values can stand only once. Inconclusive results are not listed. Unmarked numbers belong to inactive results. Calls come from the whole dose curve; as a rule, active = well fitted inhibition curve with a large enough effect; inconclusive = small, poorly fitted or top-dose-only effect; inactive = flat fitted curve, though single readings scatter.

A short description of the assay: qHTS profiling for inhibitors of Plasmodium falciparum proliferation (AID 504749).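 Note: 0% = DMSO vehicle and full inhibition = artemisinin control; nearly all actives have a fitted effect of over 60% in size.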 The conditions noted are these: P. falciparum in erythrocytes, SYBR Green DNA, 72 h; at 28.7 µM (top of the series); parasite line A. In outline:
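Three-day growth assay of blood-stage parasites in erythrocytes (0.3% parasitemia, 2.5% hematocrit) at 37 C, 5% CO2, quantified by SYBR Green DNA staining after overnight detergent lysis.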
For the compound `[O-][n+]1cccc(CO)c1`, the activity, negative = inhibition was -0.247%.
Turning to `Cc1cccc(C)c1NC(=O)CN(CC(=O)O)CC(=O)O`, the activity, negative = inhibition was 13.4%.
`O=C(O)[C@@H]1CSCN1`: the activity, negative = inhibition is 8.72%.
As to `N[C@@H](CSCCCO)C(=O)O`, the activity, negative = inhibition is -6.32%.
The value for `O=c1[nH]c(=O)c2[nH]c(=O)[nH]c2[nH]1` was -3.55%; that for `CCCCCCCCCCCCCCCCCCOCC(O)CO` (stereo not drawn) was 11.2%.
As for `O=C(O)c1ccccc1-c1ccc(C(F)(F)F)cc1`, the activity, negative = inhibition is 11.3%.
For `C[C@](N)(Cc1ccc(O)cc1)C(=O)O`, the activity, negative = inhibition was 4.44%.
For the compound `O=C1OC(OC(=O)c2cccnc2Nc2cccc(C(F)(F)F)c2)c2ccccc21` (stereo not drawn), the activity, negative = inhibition is -4.18%.
The value for `Nc1ccc(S(=O)(=O)Nc2ccccc2)cc1` was -9.52%; that for `NC(=O)NNc1ccccc1` was -7.35% and 18%.
The value for `CC1(C)[C@@H]2CC[C@@]1(C)C(=O)C2` was 5.82%; that for `CCC(=O)Nc1ccc(O)cc1` was 11.9%; that for `CC1(C)CO[C@@H](CC(=O)O)CN1` was 1.48%.
`CCCCc1ncc(/C=C(\Cc2cccs2)C(=O)O)n1Cc1ccc(C(=O)O)cc1`: the activity, negative = inhibition was 6.94%.
With `NCCNCCNCCNCCN` the figure was 12.5%.
The value for `CCN(CC)CCSC(=O)C(c1ccccc1)c1ccccc1` was 10.5% and 6.38%; that for `C=Cc1c(C)c2cc3[nH]c(cc4nc(cc5nc(cc1[nH]2)C(C)=C5CCC(=O)O)C(CCC(=O)O)=C4C)c(C)c3C=C` was -6.02%.
For `NCC(=O)CCC(=O)O`, the activity, negative = inhibition was 2.38%.
Take `COc1cc(C(=O)N2CCOCC2)cc(OC)c1OC`: the activity, negative = inhibition was 13.6% and -1.06%.
On to `Cc1cccc(Nc2cc(Cl)nc(SCC(=O)O)n2)c1C`, for which the activity, negative = inhibition was 11.5%.
Turning to `O=C(O)COc1nn(Cc2ccccc2)c2ccccc12`, the activity, negative = inhibition was 1.43%.
As to `CC(=O)NC(Cc1ccccc1)C(=O)O` (stereo not drawn), the activity, negative = inhibition is 3.68%.
Consider `Cc1cc(CC(=O)O)n(C)c1C(=O)c1ccc(Cl)cc1`, for which the activity, negative = inhibition is -8.03% and -6.63%.
With `CCCOC(=O)c1ccccc1`, the activity, negative = inhibition was -2.05%.
With `CCCCC(CC)COC(=O)c1ccccc1O` (stereo not drawn), the activity, negative = inhibition was 5.45%.
In the case of `Oc1cccc(O)c1`, the activity, negative = inhibition is 9.04%.
In the case of `CC(=O)CCC(=O)O`, the activity, negative = inhibition is 10.3%.
Regarding `CCN(CC)CCNC(=O)c1cc(Cl)c(N)cc1OC`, the activity, negative = inhibition was 11.7%.
With `CCCn1cnc2c1c(=O)n(CCCCC(C)=O)c(=O)n2C`, the activity, negative = inhibition was -5.61%.
For `O=C1c2c(O)cccc2Cc2cccc(O)c21`, the activity, negative = inhibition is 14.6%.
For the compound `Cc1ncc(COP(=O)(O)O)c(C=O)c1O`, the activity, negative = inhibition was -4.1%.
With `O=c1cc(CO)occ1O`, the activity, negative = inhibition is 1.47%.
